Methyltransferases: Primary Screen for Target Class Profiling of Small Molecule Inhibitors of Methyltransferases. purified enzyme, MTase-Glo SAH luminescence; stronger effect = lower value. calls only at 40 µM. 25,000 compounds, 3.9% hits; call rule not given here
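Each enzyme was reacted with SAM and its substrate, with compounds tested once at 40 uM; SAH formed was read by MTase-Glo luminescence.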
Calls only; . = inactive; + = active, no number; ! = not active in a repeat. The entries come from a sample that favours hits as a whole.

SMILES	Methyltransferases
O=C(Cn1ccc2cc(S(=O)(=O)N3CCCCC3)ccc21)NCc1ccc(Cl)cc1	.
CCCCCNC(=O)c1ccc2c(=O)nc3c(-c4ccc(OC)cc4)n[nH]n3c2c1	.
COc1c2c(c(C)c3c1C(=O)OC3)OC1(C)CC(O)C3(O)C(C)(C)OC(=O)CCC3(C)C1C2 (stereo unspecified)	.
CN(c1ccccc1CNc1nc(Nc2ccc3c(c2)CC(=O)N3)ncc1C(F)(F)F)S(C)(=O)=O	+
NC(=O)c1ccccc1Nc1ccnc(Nc2cccc(O)c2)n1	+
Cc1ccccc1Cn1nc2n(CCC(C)C)c(=O)c3ccc(C(=O)NCC(C)C)cc3n2c1=O	.
Cc1ccc(C(=O)Nc2ccc(S(=O)(=O)O)c3cc(S(=O)(=O)O)cc(S(=O)(=O)O)c23)cc1NC(=O)c1cccc(NC(=O)Nc2cccc(C(=O)Nc3cc(C(=O)Nc4ccc(S(=O)(=O)O)c5cc(S(=O)(=O)O)cc(S(=O)(=O)O)c45)ccc3C)c2)c1	+
N#Cc1ccc(-c2csc(NN=C3CCCC3)n2)cc1	+!
Cc1ccc(CN2C(=O)c3nc4ccccc4n3CC2(C)C(=O)NC2CCCCC2C)cc1 (stereo unspecified)	.
O=C(c1ccc(OCCCc2cnc[nH]2)cc1)C1CC1	.
CCc1ccc(CN2C(=O)c3cc(-c4ccccc4)nn3CC2(C)C(=O)NCCCOC)cc1 (stereo unspecified)	.
CN(CCCOc1ccc(Cc2ccccc2)cc1)CCC(=O)O	.
O=C(CC1CCOC2(CCN(S(=O)(=O)c3ccc(F)cc3)CC2)C1)N1CCOCC1 (stereo unspecified)	.
COc1ccccc1NC(=O)c1sc(=S)n2c1[nH]c(=O)c1cc(Cl)ccc12	.
CCc1ccccc1N1C(=O)c2cc(C(C)(C)C)nn2CC1(C)C(=O)NCc1ccccc1 (stereo unspecified)	.
Cc1ccc(NC(=O)N2CCn3cccc3C2C)cc1 (stereo unspecified)	.
COC(=O)c1cc(COc2ccc3c(-c4ccccc4)cc(=O)oc3c2)c(C)o1	.
Cc1cccc(Cn2nc3n(C)c(=O)c4ccc(C(=O)NC5CCCCC5)cc4n3c2=O)c1	.
C=C[C@H]1[C@H](O[C@@H]2O[C@H](CO)[C@@H](O)[C@H](O)[C@H]2O)OC=C(C(=O)OC)[C@H]1C[C@@H]1N[C@H](C(=O)O)Cc2c1[nH]c1ccccc21	.
CC1CCN(CCCNC(=O)CCc2nnc3n(Cc4ccc(Cl)cc4)c(=O)c4ccccc4n23)CC1	+
CCOc1ccc(C(=O)Cn2nc3n(CC(C)C)c(=O)c4ccc(C(=O)NC(C)C)cc4n3c2=O)cc1	.
COc1ccc(OC)c(CCNC(=O)C(C)n2ccc3cc(S(=O)(=O)N4CCCC4)ccc32)c1 (stereo unspecified)	.
C=C(C(=O)O)C1CC(OC(=O)CC(C)CC)C2(C)CCCC(=C)C2C1 (stereo unspecified)	.
C[C@@H](Oc1cc(-n2cnc3ccc(OC4CCN(C)CC4)cc32)sc1C(N)=O)c1ccccc1C(F)(F)F	+
COc1ccc(Nc2nc3c(S(=O)(=O)c4ccc(F)cc4)nnn3c3ccccc23)c(OC)c1	.
SMILES	Methyltransferases
CCCSCCCN1C(=O)c2cc3sccc3n2CC1(C)C(=O)NC1CCCCCCC1 (stereo unspecified)	.
N#Cc1ccc(COC[C@H]2O[C@@H](n3c(NCc4ccc(Cl)c(Cl)c4)nc4c(N)ncnc43)[C@H](O)[C@@H]2O)cc1	+
CCCn1c(=O)c2ccccc2n2c(=O)n(Cc3ccccc3F)nc12	.
CCCCN1C(=O)c2cc3ccccc3n2CC1(C)C(=O)NC1CCCCC1 (stereo unspecified)	.
CCCn1c(=O)c2ccc(C(=O)NCC(C)C)cc2n2c(=O)n(Cc3ccc(F)cc3)nc12	.
CCOC(=O)c1cc2n(n1)CC(C)(C(=O)NC1CCCCCC1)N(c1ccc(C)c(Cl)c1)C2=O (stereo unspecified)	.
COc1ccccc1CNC(=O)C1(C)Cn2c(cc3ccccc32)C(=O)N1CCC(C)C (stereo unspecified)	.
Cn1c(=O)c2ccc(C(=O)NC3CCCC3)cc2n2c(SCC(=O)c3ccccc3)nnc12	.
C/C(=C\CC/C(C)=C/CC[C@]1(C)CCc2cc(O)cc(C)c2O1)CC/C=C(\C)C(=O)O	+
CC(C)CCn1c(=O)c2ccc(C(=O)NCC(C)C)cc2n2c(=O)n(Cc3c(F)cccc3Cl)nc12	.
O=C(Cn1c(=O)oc2cc(S(=O)(=O)N3CCCC3)ccc21)NCCC1=CCCCC1	.
COc1cccc(-c2[nH]cnc2-c2ccccc2)c1OCCCN(C)C	.
S=c1ssc2c1CCC2	+
NC(N)=NC(=O)c1nc(Cl)c(N2CCCCCC2)nc1N	.
CC(C)(Sc1ccc(CCN(CCCCC2CCCCC2)C(=O)NC2CCCCC2)cc1)C(=O)O	+!
CCCn1c(=O)c2ccccc2n2c(SCC(=O)NCc3ccc(C)cc3)nnc12	.
CC(C)CCNC(=O)C1(C)Cn2nc(C(=O)NCc3ccccc3Br)cc2C(=O)N1C (stereo unspecified)	.
Oc1ccc(/C=C/c2ccc(/C=C/c3ccc(O)cc3)c(Br)c2)cc1	.
O=C(Cn1nc2n(CCc3ccccc3)c(=O)c3ccccc3n2c1=O)c1cccc(Cl)c1	.
CC(=O)Nc1c2n(c3ccc(F)cc13)CC(C)(C(=O)NC1CCCC1)N(CCCOC(C)C)C2=O (stereo unspecified)	.
Cc1ccc(CN2C(=O)c3cc(-c4cccs4)nn3CC2(C)C(=O)NC2CCCCC2)cc1 (stereo unspecified)	.
CC1=C(C(=O)OC2CCCCC2)C(c2ccc([N+](=O)[O-])cc2)C2=C(CC(C)(C)CC2=O)N1 (stereo unspecified)	+
NCCc1ccc(O)c(O)c1	+
CCc1cc2c(cc3n2CC(C)(C(=O)NC2CCC(C)CC2)N(c2cccc(C)c2C)C3=O)s1 (stereo unspecified)	.
O=C(O)c1ccccc1Nc1cccc(OCc2ccc3ccccc3n2)c1	.
SMILES	Methyltransferases
Cn1c(=O)c2ccc(C(=O)NC3CCCCC3)cc2n2c(SCc3ccc(F)cc3)nnc12	.
COc1cc(N2CCC(O)CC2)ccc1Nc1cc(Nc2ccccc2S(=O)(=O)C(C)C)c2cc[nH]c2n1	+
COc1cc(COC2OC(CO)C(O)C(O)C2O)cc(OC)c1O (stereo unspecified)	.
O=C(c1cc(O)c(O)c([N+](=O)[O-])c1)c1ccccc1F	+
c1ccc(-c2nnn3c2nc(N2CCc4ccccc4C2)c2ccccc23)cc1	.
Cc1cccc(CNC(=O)c2cc3n(n2)CC(C)(C(=O)NCc2ccccc2)N(C)C3=O)c1 (stereo unspecified)	.
COc1ccc2cc3n(c2c1)CC(C)(C(=O)NCCCN1CC(C)CC(C)C1)N(C1CCCCC1)C3=O (stereo unspecified)	.
COCCNC(=O)c1ccc2c(=O)nc3c(-c4cccc(F)c4)n[nH]n3c2c1	.
Cc1ccc(S(=O)(=O)NCCN2CCN(S(=O)(=O)c3ccc(C)cc3)CC2)cc1	.
Cc1nc2c3ccccc3n3c(CCCC(=O)NC4CCN(Cc5ccccc5)CC4)nnc3n2n1	.
O=C1CSc2ccccc2N1Cc1cccc(C(F)(F)F)c1	+
CCCN1C(=O)c2c(C(=O)NCc3ccc(F)cc3)ncn2CC1(C)C(=O)NCc1ccc(C)cc1 (stereo unspecified)	.
O=C(NCc1ccc2c(c1)OCO2)c1ccc2c(=O)nc3c(-c4ccccc4F)n[nH]n3c2c1	.
O=C(Nc1ccccc1)c1cc([N+](=O)[O-])ccc1Cl	.
